Inconclusive results are not listed. Entries that show only a call come without a potency. Activity calls are given as the source filed them. Calls follow the shape of the dose curve; as a rule, active = well fitted inhibition curve with a large enough effect; inconclusive = small, poorly fitted or top-dose-only effect; inactive = flat fitted curve, though single readings scatter.
Experiments:
[1] = system: Zika virus NS2B-NS3 protease; experiment: Primary screen GU AMC qHTS for Zika virus inhibitors (AID 1347154); also: nearly all actives have a fitted effect of over 70% in size
Procedure, shortened: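 Unlinked Zika NS2B hydrophilic domain–NS3 protease complex at 25 nM in 10 mM Tris-HCl pH 8.0, 0.01% Tween 20, with an AMC peptide substrate. Fluorescence change (340/450 nm) over 15 min at room temperature, normalized to controls, fitted to 4-parameter Hill.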

[2] = target: Lysine-specific demethylase 5B (Homo sapiens) (UniProt Q9UGL1); experiment: Optimization screen for KDM5B Histone Demethylases FDH coupled qHTS against the LOPAC library (AID 1347166)
Procedure, shortened: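 KDM5BDeltaAP (200nM final) preincubated 10 min with compound, then 12.5uM H3K4Me3, 25uM a-ketoglutarate, ascorbate, Fe(II), NAD+ and FDH added; 50mM HEPES pH 7.5, 0.01% Tween-20. NADH fluorescence (340/450 nm) change over 30 min, room temperature.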

Chain of Lysine-specific demethylase 5B (Homo sapiens) (Q9UGL1 whole entry, looked up): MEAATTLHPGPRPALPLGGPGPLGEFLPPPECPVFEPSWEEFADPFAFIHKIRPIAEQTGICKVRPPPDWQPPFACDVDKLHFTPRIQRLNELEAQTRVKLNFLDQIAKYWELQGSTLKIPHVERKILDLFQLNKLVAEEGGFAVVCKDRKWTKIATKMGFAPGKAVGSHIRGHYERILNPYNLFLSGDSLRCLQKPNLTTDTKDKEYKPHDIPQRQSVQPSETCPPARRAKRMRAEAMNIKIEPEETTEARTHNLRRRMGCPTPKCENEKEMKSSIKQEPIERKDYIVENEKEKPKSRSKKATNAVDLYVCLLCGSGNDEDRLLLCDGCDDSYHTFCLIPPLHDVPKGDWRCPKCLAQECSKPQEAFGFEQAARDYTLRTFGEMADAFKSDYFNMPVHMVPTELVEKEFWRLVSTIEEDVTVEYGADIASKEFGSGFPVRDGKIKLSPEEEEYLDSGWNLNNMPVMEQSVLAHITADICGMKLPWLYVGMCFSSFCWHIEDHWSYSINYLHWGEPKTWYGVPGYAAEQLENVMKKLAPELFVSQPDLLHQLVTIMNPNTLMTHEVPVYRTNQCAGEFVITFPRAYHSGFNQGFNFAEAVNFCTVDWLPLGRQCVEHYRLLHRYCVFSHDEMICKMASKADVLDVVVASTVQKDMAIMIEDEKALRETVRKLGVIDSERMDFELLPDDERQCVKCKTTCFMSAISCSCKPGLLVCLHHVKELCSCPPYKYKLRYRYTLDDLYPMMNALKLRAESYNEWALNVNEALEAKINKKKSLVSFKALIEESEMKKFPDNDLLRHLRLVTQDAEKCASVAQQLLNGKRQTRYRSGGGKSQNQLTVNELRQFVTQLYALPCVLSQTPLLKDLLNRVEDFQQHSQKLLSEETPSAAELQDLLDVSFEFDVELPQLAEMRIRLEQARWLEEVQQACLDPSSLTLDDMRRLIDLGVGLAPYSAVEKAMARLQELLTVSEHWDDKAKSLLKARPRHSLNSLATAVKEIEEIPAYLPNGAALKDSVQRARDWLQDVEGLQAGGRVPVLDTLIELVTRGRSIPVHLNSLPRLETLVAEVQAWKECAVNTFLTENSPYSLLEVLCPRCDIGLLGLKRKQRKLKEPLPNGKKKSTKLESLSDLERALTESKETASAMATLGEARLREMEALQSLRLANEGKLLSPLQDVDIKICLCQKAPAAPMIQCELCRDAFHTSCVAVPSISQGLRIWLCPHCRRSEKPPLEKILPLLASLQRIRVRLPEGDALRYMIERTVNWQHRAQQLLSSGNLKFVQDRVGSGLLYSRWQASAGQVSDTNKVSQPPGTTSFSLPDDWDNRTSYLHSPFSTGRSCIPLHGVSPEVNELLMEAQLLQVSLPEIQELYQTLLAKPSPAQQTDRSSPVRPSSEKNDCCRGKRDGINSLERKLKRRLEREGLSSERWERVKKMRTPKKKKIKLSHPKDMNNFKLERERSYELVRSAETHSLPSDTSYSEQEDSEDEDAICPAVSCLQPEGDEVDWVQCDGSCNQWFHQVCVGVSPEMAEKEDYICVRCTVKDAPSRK

| SMILES | outcome [1] | Potency [2] |
| --- | --- | --- |
| CO[C@@]1(NC(=O)CSCC#N)C(=O)N2C(C(=O)O)=C(CSc3nnnn3C)CS[C@@H]21 | inactive |  |
| C[N+](C)(C)CCOC(N)=O | inactive | inactive |
| NS(=O)(=O)c1cc2c(cc1Cl)NC(C1CC3C=CC1C3)NS2(=O)=O (stereo unspecified) | inactive | inactive |
| C[C@]12CC[C@@H]3c4ccc(O)cc4C[C@@H](CCCCCCCCCS(=O)CCCC(F)(F)C(F)(F)F)[C@H]3[C@@H]1CC[C@@H]2O (stereo partly specified) | inactive | inactive |
| NC(N)=N/N=C/c1c(Cl)cccc1Cl | inactive | inactive |
| CN(C)C(=O)Oc1cccc([N+](C)(C)C)c1 | inactive |  |
| COCCCC/C(=N\OCCN)c1ccc(C(F)(F)F)cc1 | inactive | inactive |
| CCc1c(C)[nH]c2c1C(=O)C(CN1CCOCC1)CC2 (stereo unspecified) | inactive |  |
| COc1ccc([C@@H]2Sc3ccccc3N(CCN(C)C)C(=O)[C@@H]2OC(C)=O)cc1 | inactive | inactive |
| CC(C)NNC(=O)c1ccncc1 | inactive |  |
| Cc1nc2ccccn2c(=O)c1CCN1CCC(C(=O)c2ccc(F)cc2)CC1 | inactive |  |
| c1cnc(N2CCN(Cc3ccc4c(c3)OCO4)CC2)nc1 | inactive | inactive |
| c1ccc2c(c1)CCCC2C1=NCCN1 (stereo unspecified) | inactive | inactive |
| CCN(Cc1ccncc1)C(=O)C(CO)c1ccccc1 (stereo unspecified) | inactive | inactive |
| CN(C)CCN(Cc1cccs1)c1ccccn1 | inactive | inactive |
| OCCN1CCN(CC/C=C2/c3ccccc3Sc3ccc(C(F)(F)F)cc32)CC1 | inactive | inactive |
| Cc1nc2c([nH]1)c(=O)n(C)c(=O)n2Cc1ccco1 | inactive | inactive |
| CN1C(=O)CC[C@H]1c1cccnc1 | inactive | inactive |
| CCO/C([O-])=N/c1c[n+](N2CCOCC2)no1 | inactive | inactive |
| COc1ccc(CCN(C)CCCC(C#N)(c2cc(OC)c(OC)c(OC)c2)C(C)C)cc1OC (stereo unspecified) | inactive | inactive |
| CN1CCN(CC(=O)N2c3ccccc3C(=O)Nc3cccnc32)CC1 | inactive | inactive |
| O=c1[nH]c(=O)n([C@H]2C[C@H](O)[C@@H](CO)O2)cc1Br | inactive | inactive |

| SMILES | outcome [1] | Potency [2] |
| --- | --- | --- |
| CCCCCCCC/C=C\CCCCCCCC(=O)NCc1ccc(O)c(OC)c1 | inactive | inactive |
| NC(N)=NC(=O)Cc1c(Cl)cccc1Cl | inactive | inactive |
| CNC1(C)C2CCC(C2)C1(C)C (stereo unspecified) | inactive | inactive |
| COCC(=O)O[C@]1(CCN(C)CCCc2nc3ccccc3[nH]2)CCc2cc(F)ccc2[C@@H]1C(C)C | inactive | inactive |
| C[N+](C)(C)CCOC(=O)CCC(=O)OCC[N+](C)(C)C | inactive | inactive |
| C[C@@H](O)[C@H]1C(=O)N2C(C(=O)O)=C(SCCN=CN)C[C@H]12 | inactive | inactive |
| COc1ccc(CN(CCN(C)C)c2ccccn2)cc1 | inactive | inactive |
| Cc1cccc(C)c1NC(=O)C(C)N (stereo unspecified) | inactive | inactive |
| CC(N=C(NC#N)Nc1ccncc1)C(C)(C)C (stereo unspecified) | inactive | inactive |
| NC1=NCC2c3ccccc3Cc3ccccc3N12 (stereo unspecified) | inactive | inactive |
| NC(=O)N1c2ccccc2C=Cc2ccccc21 | inactive | inactive |
| CN=C(NC#N)NCCSCc1nc[nH]c1C | inactive | inactive |
| CC(C)[N+](C)(CCOC(=O)C1c2ccccc2Oc2ccccc21)C(C)C | inactive | inactive |
| c1cc(CN2CCCCC2)cc(OCCCNc2nc3ccccc3s2)c1 | inactive | inactive |
| CCc1cccc(N(C)C(N)=Nc2cccc3ccccc23)c1 | inactive | inactive |
| O=C(O)CN(CCN(CC(=O)O)CC(=O)O)CCN(CC(=O)O)CC(=O)O | inactive | inactive |
| CCCCCN(CCCCC)C(=O)C(CCC(=O)O)NC(=O)c1ccc(Cl)c(Cl)c1 (stereo unspecified) | inactive | inactive |
| CCNC(=O)N1CCN(CCCC(c2ccc(F)cc2)c2ccc(F)cc2)CC1 | inactive | inactive |
| CC(C)(Oc1ccc(CCNC(=O)c2ccc(Cl)cc2)cc1)C(=O)O | inactive | inactive |
| CCCN(CCC)CCc1cccc2c1CC(=O)N2 | inactive | inactive |
| COc1cc(C(=O)OCCCN2CCCN(CCCOC(=O)c3cc(OC)c(OC)c(OC)c3)CC2)cc(OC)c1OC | inactive | inactive |

Reference: PubChem BioAssay (NCATS)
